Measured values from PubChem BioAssay AID1671202 (University of Kansas High Throughput Screening Laboratory, 2021).
Several values for one entry are separate records, joined by “and”; a condition that tells them apart may be missing. Equal entries are not always repeated. Out of some 190,000 compounds screened, about 6,900 (3.6%) were called active. The full list was thinned out, with actives kept by preference. Values without a mark were called inactive. No stated cut-off is given here; in the data, active means inhibition above about 50%; inactive means the rest.

target: Huntingtin (Homo sapiens) (UniProt P42858); assay: mutant huntingtin-calmodulin interaction inhibitors – biochemical, AlphaScreen, primary screen (AID 1671202); conditions: AlphaScreen His-mHTT/GST-CaM binding, luminescence; at 15 µM, stronger effect = higher value;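 on inhibition: 0% = both proteins with DMSO and 100% = one protein alone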
Sequence (P42858 whole entry, looked up, stated change not applied): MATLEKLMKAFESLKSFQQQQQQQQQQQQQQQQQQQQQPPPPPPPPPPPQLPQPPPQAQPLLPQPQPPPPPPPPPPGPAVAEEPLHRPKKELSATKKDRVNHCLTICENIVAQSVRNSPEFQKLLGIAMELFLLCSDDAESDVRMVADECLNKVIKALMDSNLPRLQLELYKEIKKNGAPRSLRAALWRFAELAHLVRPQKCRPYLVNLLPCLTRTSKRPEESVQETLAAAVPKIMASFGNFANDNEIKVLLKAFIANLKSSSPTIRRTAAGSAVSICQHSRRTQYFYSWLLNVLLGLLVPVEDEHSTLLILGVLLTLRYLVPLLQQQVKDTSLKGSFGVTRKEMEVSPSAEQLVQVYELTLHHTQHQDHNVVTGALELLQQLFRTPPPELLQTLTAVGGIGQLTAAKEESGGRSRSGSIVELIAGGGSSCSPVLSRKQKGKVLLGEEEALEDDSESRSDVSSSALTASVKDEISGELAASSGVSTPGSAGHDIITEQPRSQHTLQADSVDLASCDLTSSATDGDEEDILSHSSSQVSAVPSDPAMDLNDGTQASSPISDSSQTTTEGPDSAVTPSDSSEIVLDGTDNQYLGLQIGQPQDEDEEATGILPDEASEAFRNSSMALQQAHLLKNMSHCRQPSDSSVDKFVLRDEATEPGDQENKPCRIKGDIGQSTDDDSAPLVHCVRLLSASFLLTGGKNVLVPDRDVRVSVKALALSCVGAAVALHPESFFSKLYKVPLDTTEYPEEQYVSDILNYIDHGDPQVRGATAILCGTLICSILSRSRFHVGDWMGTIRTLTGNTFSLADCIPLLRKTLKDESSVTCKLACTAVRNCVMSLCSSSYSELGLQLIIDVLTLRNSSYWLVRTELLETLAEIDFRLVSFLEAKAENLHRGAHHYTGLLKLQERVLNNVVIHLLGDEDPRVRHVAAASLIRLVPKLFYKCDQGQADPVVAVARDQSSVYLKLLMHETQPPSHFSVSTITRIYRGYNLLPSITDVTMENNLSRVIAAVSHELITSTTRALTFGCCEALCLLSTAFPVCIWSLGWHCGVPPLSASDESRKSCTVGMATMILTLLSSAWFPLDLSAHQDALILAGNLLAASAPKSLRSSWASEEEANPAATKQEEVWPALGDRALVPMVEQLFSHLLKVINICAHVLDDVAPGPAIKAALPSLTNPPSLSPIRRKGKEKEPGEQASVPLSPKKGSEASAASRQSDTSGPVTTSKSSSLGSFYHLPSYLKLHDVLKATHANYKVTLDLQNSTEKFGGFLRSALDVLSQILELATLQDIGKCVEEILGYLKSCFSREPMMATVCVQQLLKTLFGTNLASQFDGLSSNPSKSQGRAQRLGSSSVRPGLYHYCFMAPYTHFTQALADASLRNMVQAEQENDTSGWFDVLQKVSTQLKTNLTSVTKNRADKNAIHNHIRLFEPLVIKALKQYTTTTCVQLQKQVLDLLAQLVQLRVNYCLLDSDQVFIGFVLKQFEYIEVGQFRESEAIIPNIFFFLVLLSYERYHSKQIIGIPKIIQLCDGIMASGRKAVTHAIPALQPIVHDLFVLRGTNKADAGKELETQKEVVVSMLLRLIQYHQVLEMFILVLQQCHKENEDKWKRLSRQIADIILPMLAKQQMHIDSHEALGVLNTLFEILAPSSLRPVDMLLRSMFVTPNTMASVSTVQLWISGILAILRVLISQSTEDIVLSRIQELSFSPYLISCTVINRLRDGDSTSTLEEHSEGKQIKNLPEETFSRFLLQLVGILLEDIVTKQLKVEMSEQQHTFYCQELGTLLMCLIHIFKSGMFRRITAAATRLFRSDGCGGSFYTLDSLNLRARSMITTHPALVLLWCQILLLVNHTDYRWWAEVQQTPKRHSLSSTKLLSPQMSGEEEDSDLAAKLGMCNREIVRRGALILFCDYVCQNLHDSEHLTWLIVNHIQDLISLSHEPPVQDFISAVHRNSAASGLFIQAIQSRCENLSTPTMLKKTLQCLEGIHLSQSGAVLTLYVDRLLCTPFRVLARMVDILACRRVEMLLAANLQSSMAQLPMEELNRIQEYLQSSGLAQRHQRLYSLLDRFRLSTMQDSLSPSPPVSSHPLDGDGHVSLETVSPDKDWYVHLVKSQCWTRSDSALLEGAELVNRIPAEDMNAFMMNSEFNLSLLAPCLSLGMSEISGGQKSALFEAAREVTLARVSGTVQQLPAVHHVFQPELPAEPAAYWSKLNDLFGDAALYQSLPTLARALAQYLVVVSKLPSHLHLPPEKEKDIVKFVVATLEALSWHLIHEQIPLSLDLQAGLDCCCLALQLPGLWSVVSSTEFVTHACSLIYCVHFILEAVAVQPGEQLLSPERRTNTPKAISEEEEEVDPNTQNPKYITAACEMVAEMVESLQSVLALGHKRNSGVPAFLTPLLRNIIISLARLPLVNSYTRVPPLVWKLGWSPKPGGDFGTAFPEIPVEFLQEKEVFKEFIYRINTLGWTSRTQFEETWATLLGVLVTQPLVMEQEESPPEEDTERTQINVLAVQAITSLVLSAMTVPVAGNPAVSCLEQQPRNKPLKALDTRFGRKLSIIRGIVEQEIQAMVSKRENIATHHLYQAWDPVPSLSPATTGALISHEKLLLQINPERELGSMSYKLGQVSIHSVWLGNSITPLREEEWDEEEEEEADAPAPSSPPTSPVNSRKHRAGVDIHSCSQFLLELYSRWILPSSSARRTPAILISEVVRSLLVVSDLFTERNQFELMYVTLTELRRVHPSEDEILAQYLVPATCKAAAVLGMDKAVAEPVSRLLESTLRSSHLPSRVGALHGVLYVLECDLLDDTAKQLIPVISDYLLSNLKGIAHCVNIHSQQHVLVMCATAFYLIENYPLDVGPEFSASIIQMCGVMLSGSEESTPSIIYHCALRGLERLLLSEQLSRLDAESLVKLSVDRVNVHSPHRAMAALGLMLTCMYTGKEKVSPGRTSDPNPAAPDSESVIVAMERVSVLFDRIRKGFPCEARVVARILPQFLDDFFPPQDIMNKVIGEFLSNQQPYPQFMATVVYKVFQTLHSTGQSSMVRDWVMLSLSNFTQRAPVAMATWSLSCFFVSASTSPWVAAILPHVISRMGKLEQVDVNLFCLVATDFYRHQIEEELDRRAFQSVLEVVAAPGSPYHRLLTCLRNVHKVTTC

| Structure (SMILES) | inhibition |
| --- | --- |
| Cc1cc(C)n(CC(=O)N2CCCC3(C2)Nc2cccnc2NC3=NC2CCCC2)n1 (stereo not given) | -1.34% |
| CN(C)C(=O)c1cnn(-c2ccccc2)c1-n1cccc1 | 2.9% |
| CC(=O)c1ccc(NC(=O)c2ccc(CN(c3ccc(C)c(C)c3)S(C)(=O)=O)cc2)cc1 | 3.8% |
| COC(=O)C1CN(CC(C)C)CCS(=O)(=O)N1Cc1ccc(F)cc1 (stereo not given) | 7.2% |
| Cc1cc(NN)nc(-c2ccccc2O)n1 | 53.5% (active) |
| COc1ccc(N2CC(c3nnc(NC(=O)Cc4ccc(C)cc4)o3)CC2=O)cc1 (stereo not given) | 2.93% |
| COc1ccc(C=C2Oc3cc(OC(C)=O)ccc3C2=O)c(OC)c1OC | 16.2% |
| CC1=NN(c2ccc(Cl)cc2Cl)C(=O)/C1=C/c1ccc(Cl)cc1 | 27% |
| CC(C)=CC(=O)CC(C)(O)c1ccccc1 (stereo not given) | 1.5% |
| CCn1cc2c3c(cccc31)CN(C(=O)Nc1cc(C)ccc1OC)CC2 | 60.9% (active) |
| COc1cc(N)ccc1NS(=O)(=O)c1ccc(C)cc1 | 10.8% |
| CCOCCCNC(=O)C1(C)CCC(=O)N1c1ccc(F)cc1C (stereo not given) | -2.61% |
| O=S(=O)(Nc1ccc(F)cc1)c1cccnc1Nc1ccc(Cl)cc1 | -23.3% |
| CCCc1[nH]nc2c1C1(CCOCC1)C(C#N)=C(N)O2 | -0.61% |
| COc1cc(OC)c2ccc(=O)oc2c1C(CCN1CCN(c2ccccc2)CC1)c1ccc2c(c1)OCO2 (stereo not given) | 73.2% (active) |
| CCC(C)NC(=O)c1cn(CC(C)C)c(=O)c2c1c1ccccc1n2C (stereo not given) | -2% |
| O=C1C[C@@H]2c3c(cccc3CN1Cc1ccccc1)C[C@@H](O)[C@H]2O | 1.6% |
| Cc1nc(N=C(N)N)nc2c(C)cccc12 | 25.3% |
| COc1cccc(N2CCN(C(=O)c3ccc(Cl)cc3Cl)C(C)C2=O)c1 (stereo not given) | 3.4% |
| Cc1ccc(C(=O)NCCOc2cccc3cccnc23)cc1 | 9% and -2% |
| Clc1ccc2[nH]c3c(c2c1)CCCC3NCCOc1ccccc1 (stereo not given) | 100% (active) |
| Cc1ccc(NC(=O)CC2COc3ccccc3NC2=O)cc1C (stereo not given) | -3.7% |
| CCCCC(=O)Nc1n[nH]c(C)c1-c1ccc(Cl)cc1 | 2.8% |
| O=C(NCc1ccncc1)C1CC(=O)N(Cc2ccccc2F)C1 (stereo not given) | 3.4% |
| CCNc1nc(NCC)n2c(SCC(=O)c3ccc(C(C)(C)C)cc3)nnc2n1 | -3% |

| Structure (SMILES) | inhibition |
| --- | --- |
| Cc1cc(C)nc(Nc2nc(CC(=O)Nc3nc(-c4ccco4)cs3)cs2)n1 | 83.2% (active) |
| CCOC(=O)C1CCN(C(=O)C2CCc3sc(C(=O)N4CCCCC4)cc3C2)CC1 (stereo not given) | 4.24% |
| O=C(NCC1(c2ccccc2)CCOCC1)C(=O)Nc1cccnc1 | -3.4% |
| CC(C)NC(=O)c1ccccc1NC(=O)c1ccc([N+](=O)[O-])cc1 | -2.9% |
| COCCN=C1Nc2ccccc2NC12CCCN(C(=O)Nc1cccc(OC)c1)C2 (stereo not given) | 99.8% (active) |
| CC(SCc1ccccc1)C(=O)Nc1ccc(Cl)cc1 (stereo not given) | -33.9% |
| O=C(NCCC1=CCCCC1)C1CCCN(Cc2nc(-c3ccncc3)no2)C1 (stereo not given) | -3.8% |
| COc1ccc(C(=O)N2CCN(c3ccc(Cl)cc3[N+](=O)[O-])CC2)cc1Br | 14.9% |
| Cc1ccc2nc3sc(C(=O)N4CCN(C(=O)c5ccco5)CC4)cc3c(=O)n2c1 | 12.9% |
| COc1ccc(C(=O)Nc2ccc(-n3nncc3-c3ccccc3)cc2)cc1OC | 57% (active) |
| CC(C)(C)C(=O)NCCNc1ccc([N+](=O)[O-])cc1 | 2.2% |
| Cc1ccc(S(=O)(=O)N2CCc3c(c(COc4ccccc4)nn3C)C2)cc1C | 60.3% (active) |
| CN(C)C(=O)c1cc2c(s1)CCC(C(=O)NCc1ccccc1Cl)C2 (stereo not given) | 3.06% |
| O=C(NCCn1ncccc1=O)c1cc(C2CC2)on1 | -8.3% |
| CCOc1cc(-c2ccc(O)c(OC)c2)cc(=O)c2c(C)oc(C)c12 | 51% (active) |
| Cc1ccc(S(=O)(=O)Nc2ccccc2C(=O)NN)cc1 | 5.3% |
| CCOc1ccc(NS(=O)(=O)c2ccc(Cl)cc2)cc1 | -13% |
| C[C@H]1[C@H](NC(=O)c2cccc(N(C)C)c2)CC[C@@]23CCCN2C(=O)CCC[C@@H]13 | -15.6% |
| COc1ccc(C=C2Oc3c(ccc(O)c3CN3CCN(C)CC3)C2=O)cc1OC | 6.2% |
| CCC(CC)C(=O)N1CCc2c(c(-c3nnc(-c4ccccc4Cl)o3)nn2C)C1 | 6.42% |
| Cc1c(O)ccc(-c2[nH]ncc2Oc2ccccc2)c1O | 54.4% (active) and 53% (active) |
| COc1cccc(-c2nc(C3CCN(S(=O)(=O)c4ccccc4F)CC3)no2)c1 | -3.26% |
| Cc1ccn2c(-c3csc(Nc4ccc(C(=O)O)cc4)n3)c(C)nc2c1 | -2% |
| COCCn1ccc2c(OCC(=O)Nc3cccc([N+](=O)[O-])c3)cccc2c1=O | -19% |
| COc1cc(/C=C2\C(C)=C(C#N)c3nc(N)c(C#N)c(C)c32)ccc1O | 60% (active) |

| Structure (SMILES) | inhibition |
| --- | --- |
| O=C(Nc1ccc(Cl)cc1)c1ccc(N2CC3CC(C2)c2cccc(=O)n2C3)c([N+](=O)[O-])c1 (stereo not given) | 6% |
| CCCNC(=O)C1CCN(c2nc3ccsc3c(=O)n2Cc2ccccc2)CC1 | -1.4% |
| CCOc1ccccc1NC(=O)N1CCC2(CC1)c1cccn1-c1ccc(C)cc1N2CC | 50.5% (active) |
| COc1cc(N2CN=c3s/c(=C\c4ccc([N+](=O)[O-])cc4)c(=O)n3C2)cc(OC)c1OC | 49% |
| Cc1ccc(C(=O)N2CCc3sc(C(=O)NCCC(C)C)cc3C2)cc1 | -0.52% |
| CCCc1ccc(Oc2cn[nH]c2-c2ccc(OC)cc2O)cc1 | 51% (active) |
| CC(Oc1ccc(Cl)cc1)C(=O)N1CCn2c(nnc2C(C)C)C1 (stereo not given) | 2.1% |
| O=C1CCC[C@@H]2C[C@@]3(C[C@@H]4CCN1[C@H]24)Nc1ccccc1NC3=NCc1ccccc1 | 11.5% |
| CCCn1ncc(N2CCC(C(=O)NCCCN3CCOCC3)CC2)cc1=O | -2.54% |
| O=S1(=O)CC(N2CCN(Cc3ccccc3F)CC2)CN1Cc1cn(Cc2cccc(C(F)(F)F)c2)nn1 (stereo not given) | 6.8% |
| CCOc1cc(/C=C2\C(=O)NN(c3ccccc3)C2=O)cc(Cl)c1OCC | 61% (active) |
| CCOc1ccccc1C(=O)Nc1c2c(nn1-c1cccc(Cl)c1)CSC2 | 0% |
| O=[N+]([O-])c1ccc(C=Nc2cccc(Cl)c2)cc1 | 30% |
| COC(=O)c1cccc(NC(=O)N2CCc3c(nc4cc(-c5ccccc5)[nH]n4c3=O)C2)c1 | 7.79% |
| CC1=C(C(=O)Nc2ccc(C)cc2)C(c2cccc([N+](=O)[O-])c2)n2ncnc2N1 (stereo not given) | 7% |
| CCCN1CCN(C(=O)c2cccc(C3CCCN(C(=O)NCC)C3)c2)CC1 (stereo not given) | 10.7% |
| O=C(N/N=C/C=C\c1ccco1)c1ccco1 | inactive |
| Cn1nc(COc2ccc(F)cc2)c2c1CCN(C(=O)Nc1ccc(F)cc1)C2 | 80% (active) |
| COc1cc(CN2CCCN(C)CC2)c([N+](=O)[O-])cc1OC | -0.1% |
| CN(Cc1ccccc1)C(=O)c1ccc(N2CC3CC(C2)c2cccc(=O)n2C3)c([N+](=O)[O-])c1 (stereo not given) | 9% |
| CCCCN1CCN(C(=O)c2cn3cc(C)ccc3n2)CC1 | 0.1% |
| O=C(Nc1nnc(SCc2ccc(C(F)(F)F)cc2)s1)c1cccs1 | -13.3% |
| COc1ccc(C(=O)N2CCc3cc(OC)c(OC)cc3C2c2ccccc2)cc1OC (stereo not given) | 83.2% (active) |
| CCCCC(=O)Nc1c2c(nn1-c1ccc([N+](=O)[O-])cc1)CS(=O)(=O)C2 | -1% |
| Cc1ccc2cc3cc(C(=O)N(C)c4ccc(Br)cc4)oc3nc2c1 | -8% |

| Structure (SMILES) | inhibition |
| --- | --- |
| CC1CCCN(c2ccc(-c3noc(CN(C)C4CCCCC4)n3)cn2)C1 (stereo not given) | 10% |
| COc1ccc(N2C(=O)NC3CC2(C)Oc2ccccc23)cc1Cl (stereo not given) | -0.83% |
| N#C/C(=C\c1cn[nH]c1-c1cccs1)c1nc2ccccc2[nH]1 | 37% |
| COc1cc2c(cc1OC)C(C(=O)O)C(c1cccc([N+](=O)[O-])c1)N(C)C2=O (stereo not given) | 0% |
| Cc1ccc(CNC(=O)CCC(=O)N2CCCn3nc(C)cc32)cc1 | 1.63% |
| O=c1oc2ccccc2cc1-c1csc(N=Cc2ccccc2O)n1 | 26% |
| CCN1C(=O)CCc2cc(NC(=O)c3sccc3C)ccc21 | -2.8% |
| COc1ccc(N2C(=O)C3CCCN3C2c2ccc(Cl)c(Cl)c2)cc1 (stereo not given) | 68% (active) |
| Cc1c(NC(=O)c2cccc([N+](=O)[O-])c2C)cccc1-c1nc2ccccc2[nH]1 | 16% |
| COc1cc(C(CCN2CCN(c3ccccc3)CC2)c2c(OC)cc(OC)c3ccc(=O)oc23)cc(OC)c1OC (stereo not given) | 89.6% (active) |
| Cc1cc(OC(=O)C=Cc2ccccc2)c([N+](=O)[O-])c(=O)[nH]1 | 7.1% |
| COc1cccc(OC)c1OCCOc1cccc(Cl)c1Cl | -101% |
| CCOc1ccc(CC(=O)N2CC3CC2CC3NC(=O)c2ccccc2)cc1 (stereo not given) | 5.36% |
| COc1ccc([C@@H]2C[C@H](c3ccccc3)Oc3cc(OC)ccc32)cc1 | -9.3% |
| Cc1ccccc1Oc1nc(N2CCCC2)nc2c1CN(Cc1ccncc1)CC2 | 17.7% |
| N#CCn1cccc1-c1nc(-c2ccncc2)no1 | 38.7% |
| CC1(C)c2ccccc2N(CCO)C12C=Cc1cc([N+](=O)[O-])ccc1O2 (stereo not given) | 62% (active) |
| CCCCN=C(C(=O)Nc1ccc(Cl)c(C(F)(F)F)c1)c1ccccc1NC(C)=O | 0% |
| COc1ccccc1C(=O)Nc1nc2n(n1)C(c1ccccc1)C=C(c1ccc(Cl)cc1)N2 (stereo not given) | 51% (active) |
| Fc1ccc(C2CC(c3ccc(Br)cc3)Nc3ncnn32)cc1 (stereo not given) | 7% |
| N#CC1=C(N)Oc2c(c(=O)[nH]c3ccccc23)C1c1cccs1 (stereo not given) | 8% |
| COc1ccc(N2CC(C(=O)Nc3ccc(C(C)C)cc3)CC2=O)cc1 (stereo not given) | 0.1% |
| Cc1cccc(-n2nc3c(c2NC(=O)c2c(F)cccc2F)CSC3)c1C | 5% |
| COc1ccc(C(=O)Sc2nc(C)cc(C)n2)cc1 | 98% (active) |
| COCCN=C1Nc2ccccc2NC12CCCN(C(=O)CSc1ccccc1)C2 (stereo not given) | 76.2% (active) |
